Molecules are shown by their SMILES. Out of some 16,000 compounds screened, about 70 (0.4%) were called active. Many of the other results were omitted from the sample, so actives are more common in it than they were. Values without a mark were called inactive. No stated cut-off is given here; in the data, active means inhibition above about 75%; inactive means the rest.

The source of these data is PubChem BioAssay AID1823 (The Scripps Research Institute Molecular Screening Center, 2009).

The nature of this assay: quenches luminol chemiluminescence in Nox1 counter-screen (AID 1823). The conditions noted are these: HRP/luminol/H2O2 chemiluminescence counterscreen; at 6.7 µM; hits give high values.
In the case of `C/C(=N\O)C(C)(C)Nc1ccc(C(C)(C)C)cc1`, the inhibition was -0.65%.
Take `O=C(Nc1ccccc1C(=O)NCc1c(F)cccc1Cl)c1ccccc1Cl`: the inhibition was 4.86%.
Turning to `CSc1nsc(SC)c1C(=O)Nc1cc(C(F)(F)F)cc(C(F)(F)F)c1`, the inhibition was 1.1%.
In the case of `COc1ccc(C2CC(c3cccs3)=Nc3ccccc3S2)c(Cl)c1OC` (stereo not drawn), the inhibition is -0.88%.
For `CCCc1nc(N)ncc1C(=O)OCC`, the inhibition is -1.66%.
Consider `O=C(O)C1CC2CC1CCC2O` (stereo not drawn), for which the inhibition is -5.03%.
Take `COC(=O)CCN1CCc2cc(N=Nc3ccc(C(F)(F)F)cc3)ccc21`: the inhibition is 17.7%.
Take `O=C(Cn1nnc2ccccc21)NCCSCc1ccco1`: the inhibition is -2.68%.
With `O=C(O)CSC(SCC(=O)O)c1ccc2c(c1)OCO2`, the inhibition was 0.02%.
Regarding `CSc1cccc(NC(=O)C(=O)NCCc2ccccn2)c1`, the inhibition is 3.62%.
In the case of `O=C(/C=C/c1cccc2ccccc12)N1CCCCC1`, the inhibition was 2.1%.
As to `CCOC(=O)c1c(NC(=S)NC)sc2c1CCCC2`, the inhibition is 97.7% (active).
Take `CCCCCCNC(=O)NCCCCCC`: the inhibition is -3.83%.
As for `N#C/C(=C\C=C\c1ccccc1)c1nc2ccccc2[nH]1`, the inhibition was 2.56%.
Take `CSc1nc(-n2nc(C)cc2C)nc(-c2ccco2)c1C#N`: the inhibition is 1.13%.
Turning to `N#CCSc1ccc2ccccc2c1`, the inhibition is -1.43%.
On to `CS(=O)(=O)Nc1ccc(/C(N)=N/OC(=O)c2cccs2)cc1`, for which the inhibition is 2.83%.
Turning to `COCn1nnc2ccccc21`, the inhibition is 0.3%.
In the case of `Cn1nccc1NC(=O)CC(CC(=O)O)c1ccccc1` (stereo not drawn) it was -2.7%; in that of `CC1(C)CCc2cc(-c3ccnc(SCC(=O)c4ccccc4)n3)ccc2O1`, -4.62%.
With `CN(C)c1cc(-c2cc(Cl)sc2Cl)oc(=O)c1Cl`, the inhibition is -5.79%.
In the case of `CC(C)CCOS(=O)(=O)c1ccc2c(c1)Cc1cc(S(=O)(=O)OCCC(C)C)ccc1-2` it was -0.63%; in that of `O=C(CSc1ccc(Cl)cc1)NCCSCc1ccco1`, -0.61%.
Regarding `CC1(NC(=O)OCc2ccccc2)CC1NC(=O)OCc1ccccc1` (stereo not drawn), the inhibition is 1.98%.
On to `O=C(O)CC1(CC(=O)Nc2ccc(N3CCCCC3)cc2)CCCCC1`, for which the inhibition was -6.38%.
With `Oc1c(Cl)c(Cl)c(Cl)c2ccccc12`, the inhibition was 4.73%.
For the molecule `COc1cccc(C(=O)c2sc3nsc(SCc4ccc(F)cc4)c3c2N)c1`, the inhibition was 9.11%.
Take `COc1ccc(/C(C)=N/Nc2c([N+](=O)[O-])cc(C(F)(F)F)cc2[N+](=O)[O-])cc1CC#N`: the inhibition was -5.96%.
In the case of `Cc1noc(C)c1S(=O)(=O)N1CCN(C2c3ccccc3-c3ccccc32)CC1` it was 0.21%; in that of `O=C(NCc1cccnc1)Nc1cccc(NC(=O)NCc2cccnc2)c1F`, 1.8%; in that of `O=C1COCC(=O)N1c1ccc2c(c1)OCO2`, -6.14%.
Turning to `O=C(NNc1ccccc1C(F)(F)F)NS(=O)(=O)c1ccc(Cl)cc1`, the inhibition was -2.61%.
In the case of `Cc1ccccc1NC(=O)NCc1ccco1`, the inhibition was -0.91%.
